# PubChem BioAssay AID1566 (Sanford-Burnham Center for Chemical Genomics, 2009)
# Screen size: about 290,000 compounds; about 1,800 (0.62%) were called active. This is one part of a sample in which actives are shown more often than they occur. Unmarked numbers belong to inactive results. No stated cut-off is given here; in the data, active means inhibition above about 50%; inactive means the rest.
# Assay: NOD2 signaling inhibitors, cell-based, luminescence, uHTS, HEK293 (AID 1566)
# Conditions: HEK293 NOD2/NF-kB luciferase reporter, at 4 µM, hits give high values
row,SMILES,inhibition
1,CCOCC(=O)Nc1ccccc1C(=O)O,5.3%
2,O=C(Nc1ccc(C(=O)N2CCOCC2)cc1)c1cccc(Br)c1,8%
3,O=C(N/N=C/c1ccco1)c1cccc(NC(=O)c2ccccc2Cl)c1,50.6% (active)
4,O=C(Nc1ccncc1)c1c(F)c(F)c(F)c(F)c1F,8.8%
5,CC(C)Cc1ccc(C(C)C(=O)Nc2ccccc2O)cc1 (centres undefined),22.9%
6,CN(C(=O)COc1ccccc1C(=O)NCCc1ccccc1)c1ccccc1,-25.8%
7,N#Cc1c(-c2ccc(Cl)cc2)cc(-c2ccccc2)nc1SCC(=O)O,26%
8,Cc1sc2ncnc(N3CCN(Cc4ccccc4)CC3)c2c1-c1ccccc1,-9.7%
9,Cc1ccc2nc(-c3ccc(O)c(O)c3)cn2c1,-51.7%
10,CC(=O)NS(=O)(=O)c1ccc(NS(=O)(=O)c2ccc3ccccc3c2)cc1,0.7%
11,CCN(CC)C(=O)C1CCN(S(=O)(=O)c2ccc3c(c2)CCCN3C(=O)C2CCC2)CC1,23.6%
12,N#C/C(=C(/O)COC(=O)c1ccc(C#N)cc1)c1nc2ccccc2s1,-9.9%
13,COc1cc(CC(=O)NCC2CCCCC2)cc(OC)c1OC,-1.9%
14,COc1cc(NC(=O)c2cccs2)c(C(=O)OCC(=O)c2cc(C)n(-c3ccc(F)cc3)c2C)cc1OC,9.1%
15,CCC(=O)Nc1nnc(/C=C/c2ccccc2)s1,-60.7%
16,CCOc1ccc(C(=O)CSCC(=O)O)cc1,6.2%
17,Cc1ccc(NS(=O)(=O)c2c(C)nc3sccn3c2=O)cc1C,12.9%
18,CCn1c(SCC(=O)N2CCN(c3ccccc3)CC2)nnc1-c1c[nH]c2ccccc12,6.3%
19,Cc1cc(C)nc(SCC(=O)Nc2ccnc3ccccc23)n1,50.5% (active)
20,Cc1cc(N2CCCC2)ccc1NC(=O)COc1cccc(C(F)(F)F)c1,60.3% (active)
21,c1ccc2nc(-c3ccc(N4CCOCC4)cc3)ccc2c1,-59.7%
22,Cc1oc(-c2ccc(Cl)cc2)nc1CS(=O)CC(=O)NCCCN1CCOCC1 (centres undefined),16.6%
23,COc1ccc(OC)c(S(=O)(=O)N(C)CC(=O)Nc2ccc3c(c2)OCO3)c1,4.6%
24,CC(=O)c1c(C)[nH]c(C(=O)Nc2nc(C)cs2)c1C,-21.9%
25,O=C(Oc1ccc(Cl)c2cccnc12)c1cccc([N+](=O)[O-])c1,13.8%

row,SMILES,inhibition
1,O=C(O)c1ccc(-n2c(/C=C/c3ccccc3)nc3ccccc3c2=O)cc1,-19.9%
2,CC(=O)Nc1cccc(-n2nnc(SCC(=O)Nc3ccccc3)n2)c1,0.6%
3,COc1cc2cc(CN(CCc3ccccc3C)C(=S)NCCCN3CCOCC3)c(=O)[nH]c2cc1OC,17.4%
4,CCCC(=O)C1=C(O)C(C(=O)OC)C(C)(C)CC1=Nc1cccc2ccccc12 (centres undefined),13.4%
5,Cc1cc[n+](C(C)C(=O)c2ccc(-c3ccccc3)cc2)cc1 (centres undefined),22.5%
6,Oc1ccc(-c2nc3ccccc3s2)cc1,-198%
7,Cc1cc2ncc(C(=O)Nc3ccsc3C(=O)O)c(C)n2n1,20.1%
8,CN(C)/N=C/C=C1\CCC/C(=C\c2ccc(F)c(F)c2)C1=O,63% (active)
9,O=C(CCc1ccccc1Cl)Nc1cccc(S(=O)(=O)N2CCCC2)c1,4%
10,CC(NC(=O)CSc1nc2ccccc2n1CCC#N)c1ccc(F)cc1 (centres undefined),19.2%
11,O=C(/C=C\Nc1ccccn1)c1ccccc1,-121%
12,COc1ccccc1C(=O)Nc1ccc(C(=O)Nc2ccccc2C(=O)O)cc1,59.6% (active)
13,O=c1[nH]c(C2CCN(S(=O)(=O)Cc3ccccc3)CC2)nc2c1nnn2Cc1ccccc1,5%
14,CCc1nc2ccccc2n1CC(O)COCC1CC=CCC1 (centres undefined),-7.7%
15,Cc1ccc(OC(=O)COc2ccccc2C)c(-n2nc3ccccc3n2)c1,3%
16,COCCNC(=O)C1CC(c2ccc([N+](=O)[O-])cc2)=NO1 (centres undefined),21%
17,O=C(COc1ccc2c3c(c(=O)oc2c1)CCCC3)N[C@@H](Cc1ccccc1)C(=O)O,9.1%
18,Cc1ccn2c(NC(=O)c3cccs3)c(-c3ccccc3)nc2c1,17.5%
19,CC(C)CC(N)c1cn([C@@H](CCC(=O)O)C(=O)N2CCNCC2)nn1 (some centres undefined),-7.7%
20,O=C(/C=C/Nc1ccccc1Br)c1ccccn1,60% (active)
21,CC(C)Cc1nc(N2CCN(C(=O)c3ccco3)CC2)c(C#N)c2c1CCCC2,23.8%
22,Cc1ccccc1N=C1NC(=O)/C(=C/c2cccn2-c2cccc(C(=O)O)c2)S1,10.7%
23,O=S(=O)(Nc1ccc(N2CCOCC2)cc1)c1ccc(F)cc1F,-1.9%
24,COc1ccc(CNC(=O)c2ccc3ccccc3n2)cc1,0.9%
25,O=C(OC1CCCCC1)c1ccc(NC(=O)c2ccco2)cc1,-39.4%

row,SMILES,inhibition
1,O=C(CC1C(=O)NCCN1C(=O)Nc1ccc(Cl)cc1)Nc1ccc(F)cc1 (centres undefined),8.1%
2,O=C(CSc1nc2ccccc2s1)CSc1nc2ccccc2s1,4.4%
3,COc1ccc(NC(=O)c2cccc(N3C(=O)C4C5C=CC(C6CC56)C4C3=O)c2)cc1 (centres undefined),9.4%
4,OC1(c2cccnc2)CCN(Cc2nnnn2C2CCCCC2)CC1,19.2%
5,Cc1nc(SCc2ccc(C(=O)O)cc2)nc2c1CCCC2,54.6% (active)
6,Cc1ccc[n+](C(C)C(=O)c2ccc(-c3ccccc3)cc2)c1 (centres undefined),23.2%
7,CCn1cc(CNC(=O)c2ccc3nc(Cc4ccc(OC)cc4)oc3c2)cn1,54.1% (active)
8,COC(=O)CCn1nnc(-c2cccs2)n1,6.8%
9,COc1ccc(/C(N)=N/OC(=O)Cc2ccccc2[N+](=O)[O-])cc1,-2.6%
10,O=C(NC1CCCCC1)C(c1ccc(O)cc1)N(C(=O)c1cnccn1)c1cccc(F)c1 (centres undefined),3.4%
11,Cc1nc2ccccc2c2oc(C(=O)NCc3ccc4c(c3)OCO4)cc12,45.9%
12,C(=N\Nc1nc2ccccc2[nH]1)/c1ccc2c(c1)OCCO2,-126%
13,CC1CCN(S(=O)(=O)c2ccc(NC(=O)CNC3CCCCC3)cc2)CC1,-15.2%
14,C#CC(=O)N(c1ccc(OC)c(OC)c1)C(C(=O)NC1CCCC1)c1cccs1 (centres undefined),-0.2%
15,COc1ccc(COC(=O)C2=C(C)NC(=O)NC2c2ccc(OC)cc2)cc1 (centres undefined),17.9%
16,CC(C)CNC(=O)CN(c1ccccc1)S(=O)(=O)c1ccccc1[N+](=O)[O-],-10.6%
17,O=C(CSCCO)Nc1ccc(C2CCCCC2)cc1,-8.8%
18,CC(C)CCOc1cccc(OCC(=O)Nc2ccncc2)c1,60% (active)
19,O=S(=O)(Nc1nc2ccccc2nc1Nc1cccc(S(=O)(=O)N2CCCCC2)c1)c1ccccc1,55.5% (active)
20,CN(C)Cc1c(O)ccc2c(-c3ccccc3)cc(=O)oc12,1.4%
21,COc1ccc(C(=O)Nn2c(SCc3cccc([N+](=O)[O-])c3)nc3ccccc3c2=O)cc1,40.4%
22,CCN1CCN(Cc2ccc(NC(=O)c3ccc(C)c(NC(=O)c4cccc5[nH]ccc45)c3)cc2C(F)(F)F)CC1,-20.7%
23,CCc1c(C)sc(NC(=O)c2cc(C)on2)c1C#N,-59.7%
24,CC(=O)c1c(C)[nH]c(C(=O)OCC(=O)Nc2ccc([N+](=O)[O-])cc2Cl)c1C,11%
25,Cc1ccc(S(=O)(=O)Nc2ccc3nc(C)sc3c2)cc1,29.3%

row,SMILES,inhibition
1,CCOC(=O)CNC(=O)CSc1ccc2nnc(-c3ccc(F)cc3)n2n1,8.4%
2,COC(=O)c1nc2nc(-c3cccs3)cc(C(F)(F)F)n2n1,9.2%
3,O=C(Nc1ccc(O)c(C(=O)O)c1)Oc1ccccc1,8.6%
4,Cc1cc(C(=O)CSc2nnc3ccccn23)c(C)n1-c1ccccc1,66.8% (active)
5,C[C@]12CCC3C(CC[C@H]4CC(O)CC[C@]34C)C1CC/C2=N/NC(=O)c1ccncc1 (some centres undefined),-5.7%
6,COc1cc2c(cc1OC)C(COc1ccc(F)cc1)N(C(C)=O)CC2 (centres undefined),2.4%
7,Cc1cc(-c2csc(N)n2)c(C)n1Cc1ccco1,1.7%
8,CS(=O)(=O)Nc1ccccc1C(=O)NCCSCc1ccccc1,-4.8%
9,CCC(=O)c1ccc(O)c(CC=C(C)C)c1,54.6% (active)
10,C(=N\N(c1ccccc1)c1ccccc1)/c1ccc(N2CCOCC2)s1,11.6%
11,O=C(NNC(=O)c1ccc[nH]1)Nc1cc(Cl)cc(Cl)c1,2.1%
12,CC(=O)Nc1ccc(SC(C)C(=O)NC2CCCC2)cc1 (centres undefined),-6.7%
13,O=C(CCS(=O)(=O)c1ccc2c(c1)NC(=O)CS2)NCc1cccs1,0.9%
14,COc1ccc(N(CC(=O)NCCC2=CCCCC2)S(=O)(=O)c2ccccc2)c(OC)c1,1.9%
15,COc1ccc(/C=C2\SC(=S)N(CCC(=O)NC3C=CS(=O)(=O)C3)C2=O)cc1 (centres undefined),11.8%
16,CC1(C)CC(=O)C=C(N2CCN(C3=CC(=O)CC(C)(C)C3)CC2)C1,-10.7%
17,Cc1ccccc1NC(=O)c1sc2nc(N3CCOCC3)c3c(c2c1N)CCCC3,23.1%
18,CN(C)C1(CNC(=O)C2CCN(S(=O)(=O)c3cc(Cl)ccc3Cl)CC2)CCCCC1,-8.8%
19,O=C(NC1=NCCS1)C1COc2ccccc2O1 (centres undefined),63.1% (active)
20,Cc1csc(N/N=C/c2ccccn2)n1,-60.9%
21,O=C(c1cc2ccccc2oc1=O)N1CCCCCCC1,9.4%
22,CCCN1C(=O)/C(=C/c2c(N3CCNC(=O)C3CC(=O)OCC)nc3c(C)cccn3c2=O)SC1=S (centres undefined),44.3%
23,CCCN1C(=O)/C(=C/c2ccc(C)o2)SC1=Nc1ccc(OCC)cc1,1.9%
24,CC(=O)N[C@@H](C)c1nc2ccccc2n1CCCN1CCN(c2nc(-c3ccc(C)cc3)cs2)CC1,44.3%
